Values without a mark were called inactive.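 Rule for the calls: active = compounds killing one labelled cell type while sparing the other, by normalised counts and ratio limits, not self-fluorescent; inactive = the rest.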
Assay: differential killing of epithelial or mesenchymal cells, primary screen, imaging, PC-3E GFP, TEM4-18 mCherry, co-culture (AID 1345086);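 note: normalised mesenchymal count divided by normalised epithelial count so high means epithelial killing; cells exposed to compound for 72 h before imaging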
Details: imaging cell counts, at 1 µM, actives lie on both sides, counts scaled to control wells, 1 = unselective

SMILES	red/green cell ratio (normalised)
Clc1ccc(Br)cc1OCC1CCCNC1 (stereo not given)	0.91
C=CC(C)(C)c1cc(O)ccc1OC1OC(CO)C(O)C(O)C1O (stereo not given)	1.01
CC1(C)C[C@@H]2C(=O)CC[C@@H]3O[C@]3(C)CC[C@H]21	0.92
COC(=O)C1O[C@H](Sc2ccccc2)[C@@H](OC(=O)c2ccccc2)[C@@H](OC(=O)c2ccccc2)C1O (stereo not given in full)	0.96
Cc1c(O)c(O)cc2oc3cc(O)cc(O)c3c(=O)c12	1.06
COC(=O)/C=C/C(C)=C/C=C/C(C)=C/C=C/C=C(C)/C=C/C=C(C)/C=C/C(=O)O	0.81
COC(=O)CNC(=O)c1ccc([C@H](O)c2ccccc2)cn1	0.87
O=C(O)CCC(=O)OC1C(CO)O[C@H](Sc2ccccc2)[C@H]2NC(=O)O[C@@H]12 (stereo not given in full)	1.26
CC(C)(C)OC(=O)NCCCC(NC(=O)C(Cc1ccccc1)NC(=O)OC(C)(C)C)C(=O)O (stereo not given)	0.88
CC(=O)OC1(C)CC[C@@]23CC1C(C)(C)[C@@H]2CC[C@H]3C (stereo not given in full)	0.99

From PubChem BioAssay
